{
  "source": "PubChem BioAssay (NCATS)",
  "note": "Active and inactive are the calls of the source. Calls come from the whole dose curve; as a rule, active = well fitted curve in the direction sought with a large enough effect; inconclusive = small, poorly fitted or top-dose-only effect, or another doubt; inactive = no such curve, though single readings can be large or run the other way.",
  "data": [
    {"target": "T1, Hexokinase-4 (Homo sapiens) + Glucokinase regulatory protein (Homo sapiens) (UniProt P35557+Q14397)", "T1 sequence (P35557 whole entry, looked up)": "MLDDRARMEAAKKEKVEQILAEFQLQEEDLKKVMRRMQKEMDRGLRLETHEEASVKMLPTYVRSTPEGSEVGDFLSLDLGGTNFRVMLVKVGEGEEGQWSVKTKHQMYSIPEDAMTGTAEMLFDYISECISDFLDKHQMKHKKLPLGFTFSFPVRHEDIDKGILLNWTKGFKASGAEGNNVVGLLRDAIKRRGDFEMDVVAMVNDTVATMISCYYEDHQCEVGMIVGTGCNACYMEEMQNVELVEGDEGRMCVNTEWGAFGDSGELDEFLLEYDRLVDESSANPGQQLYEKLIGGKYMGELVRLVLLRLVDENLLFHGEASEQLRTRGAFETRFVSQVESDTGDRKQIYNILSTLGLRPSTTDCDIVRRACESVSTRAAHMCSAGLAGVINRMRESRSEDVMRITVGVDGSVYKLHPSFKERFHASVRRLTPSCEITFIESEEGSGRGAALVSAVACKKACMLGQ", "T1 sequence (Q14397 whole entry, looked up)": "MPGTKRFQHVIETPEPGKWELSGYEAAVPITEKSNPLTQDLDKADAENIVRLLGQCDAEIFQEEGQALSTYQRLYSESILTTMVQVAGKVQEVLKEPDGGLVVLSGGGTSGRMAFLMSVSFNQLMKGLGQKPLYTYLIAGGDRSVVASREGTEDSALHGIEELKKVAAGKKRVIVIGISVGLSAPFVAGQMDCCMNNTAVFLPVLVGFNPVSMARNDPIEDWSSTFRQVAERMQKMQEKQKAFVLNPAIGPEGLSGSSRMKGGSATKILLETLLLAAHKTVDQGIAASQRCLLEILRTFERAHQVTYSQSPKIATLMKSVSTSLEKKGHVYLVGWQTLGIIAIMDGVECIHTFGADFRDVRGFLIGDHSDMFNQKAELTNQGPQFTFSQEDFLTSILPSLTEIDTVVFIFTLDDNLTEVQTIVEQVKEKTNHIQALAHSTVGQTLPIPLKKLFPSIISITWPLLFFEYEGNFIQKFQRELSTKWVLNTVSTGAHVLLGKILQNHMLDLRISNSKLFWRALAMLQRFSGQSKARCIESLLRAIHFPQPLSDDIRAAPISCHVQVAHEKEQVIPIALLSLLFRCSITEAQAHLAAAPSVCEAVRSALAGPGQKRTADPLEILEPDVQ", "assay": "qHTS assay for inhibitors of recombinant human GCK-GKRP interaction: Diaphorase-coupled assay (AID 743205)", "conditions": "G6PDH/diaphorase resorufin fluorescence; series mostly up to 57.5 µM; activity change, positive = activation: at the top concentration", "method_in_brief": "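Inhibitors of the GCK–GKRP complex relieve GKRP suppression of GCK, detected through a G6PDH–diaphorase cascade reducing resazurin. Human GST-GCK and FLAG-GKRP are used at 10 nM with 5 mM glucose and 0.4 mM ATP.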", "values": [
      {"smiles": "O=C1OC(=O)C2C3CCC(O3)C12", "note": "(stereo unspecified)", "activity change, positive = activation": "-1.35% (inactive)"},
      {"smiles": "Oc1cc2c(cc1O)C(c1ccccc1)CNCC2", "note": "(stereo unspecified)", "activity change, positive = activation": "-1.93% (inactive)"},
      {"smiles": "COc1cc(/C=C(\\C#N)C(=O)c2ccc(O)c(O)c2)cc(I)c1O", "activity change, positive = activation": "-36.2% (inactive)"},
      {"smiles": "COc1cc(N)c(Cl)cc1C(=O)OCCN1CCCCC1", "activity change, positive = activation": "-0.811% (inactive)"},
      {"smiles": "O=C(O)/C(=C/c1c(C(=O)O)[nH]c2cc(Cl)cc(Cl)c12)c1ccccc1", "activity change, positive = activation": "-5.09% (inactive)"},
      {"smiles": "NC1C=CC=C(C(=O)O)C1", "note": "(stereo unspecified)", "activity change, positive = activation": "-2.81% (inactive)"},
      {"smiles": "CSC(=N)N", "activity change, positive = activation": "-2.04% (inactive)"},
      {"smiles": "CCCCCCCCCC[Si](C)(C)CCC(=O)NC(Cc1ccc(C)cc1)c1ccccc1", "note": "(stereo unspecified)", "activity change, positive = activation": "-3.12% (inactive)"},
      {"smiles": "C[N+](C)(C)CC=O", "activity change, positive = activation": "-2.49% (inactive)"},
      {"smiles": "N=C(N)SCCc1cnc[nH]1", "activity change, positive = activation": "2.47% (inactive)"},
      {"smiles": "CC(C)[C@@H]1CC[C@@H](C)C[C@@H]1P(=O)(c1ccccc1)c1ccccc1", "activity change, positive = activation": "-1.15% (inactive)"},
      {"smiles": "Nc1ccc2c3c(cccc13)C(=O)NC2=O", "activity change, positive = activation": "-9.03% (inactive)"},
      {"smiles": "COc1cc2c(CCNC(C)=O)c[nH]c2cc1O", "activity change, positive = activation": "-31.8% (inactive)"},
      {"smiles": "Cn1cc(C(F)(F)F)nc1-c1ccc(OCC(O)CNCCOc2ccc(O)c(C(N)=O)c2)cc1", "note": "(stereo unspecified)", "activity change, positive = activation": "-1.09% (inactive)"},
      {"smiles": "COc1ccc(-c2cc3ncc(C)n3c(Nc3ncccc3C(N)=O)n2)cc1OC", "activity change, positive = activation": "-3.67% (inactive)"},
      {"smiles": "NCCCCN", "activity change, positive = activation": "-3.14% (inactive)"},
      {"smiles": "N=S(=O)(O)Cc1noc2ccccc12", "activity change, positive = activation": "-4.93% (inactive)"},
      {"smiles": "NCC(O)(CS(=O)(=O)O)c1ccc(Cl)cc1", "note": "(stereo unspecified)", "activity change, positive = activation": "-0.607% (inactive)"},
      {"smiles": "NC(=O)CC[C@H](N)C(=O)O", "activity change, positive = activation": "-4.41% (inactive)"},
      {"smiles": "CN[C@H](CC(=O)O)C(=O)O", "activity change, positive = activation": "-2.17% (inactive)"},
      {"smiles": "COc1ccc2c(c1)c(CC(=O)O)c(C)n2Cc1ccc(Cl)cc1", "activity change, positive = activation": "-25.5% (inactive)"},
      {"smiles": "CSC(N)=NCCC[C@H](N)C(=O)O", "activity change, positive = activation": "-4.02% (inactive)"},
      {"smiles": "NCCS(=O)O", "activity change, positive = activation": "-2.82% (inactive)"},
      {"smiles": "Nc1nc2c(nc(Br)n2C2OC3COP(=O)(O)O[C@@H]3C2O)c(=O)[nH]1", "note": "(stereo partly specified)", "activity change, positive = activation": "-0.0411% (inactive)"},
      {"smiles": "NCCC1CCCC(CCN)N1", "note": "(stereo unspecified)", "activity change, positive = activation": "-1.37% (inactive)"},
      {"smiles": "NCCCCN=C(N)N", "activity change, positive = activation": "-1.95% (inactive)"},
      {"smiles": "O=C(c1ccc2c(c1)OCCO2)N1CCCCC1", "activity change, positive = activation": "-2.13% (inactive)"},
      {"smiles": "CN1CCN(c2nc3cc(C(F)(F)F)ccc3n3cccc23)CC1", "activity change, positive = activation": "-4.65% (inactive)"},
      {"smiles": "Oc1cc(O)c2c(c1)O[C@H](c1ccc(O)c(O)c1)[C@@H](O)C2", "activity change, positive = activation": "-10.2% (inactive)"},
      {"smiles": "CC(=O)[C@H]1CCC2C3CC=C4C[C@@H](OS(=O)(=O)O)CC[C@]4(C)C3CC[C@@]21C", "note": "(stereo partly specified)", "activity change, positive = activation": "7.82% (inactive)"},
      {"smiles": "CN(C)C(=O)/N=N/C(=O)N(C)C", "activity change, positive = activation": "1.99% (inactive)"},
      {"smiles": "CNC(=O)c1cc2c(cn1)[nH]c1ccccc12", "activity change, positive = activation": "-2.12% (inactive)"},
      {"smiles": "N=C(N)c1ccc(OCCCCCOc2ccc(C(=N)N)cc2)cc1", "note": "(tested in a mixture with another compound)", "activity change, positive = activation": "-1.17% (inactive)"},
      {"smiles": "CCCn1c(=O)c2c(ncn2C)n(CCC)c1=O", "activity change, positive = activation": "2.46% (inactive)"},
      {"smiles": "C=C1C[C@@]23CC[C@H]4[C@@](C)(CCC[C@@]4(C)C(=O)O)[C@@H]2CC[C@]1(O)C3", "activity change, positive = activation": "-0.79% (inactive)"},
      {"smiles": "OC[C@H]1O[C@H](n2cnc3c(N[C@H]4CCC[C@@H]4O)ncnc32)[C@H](O)[C@@H]1O", "activity change, positive = activation": "-4.03% (inactive)"},
      {"smiles": "Cc1nc(N=Nc2ccc(C(=O)O)cc2)c(COP(=O)(O)O)c(C=O)c1O", "activity change, positive = activation": "-18.2% (inactive)"},
      {"smiles": "O=C(O)C1=CCCN(CCON=C(c2ccccc2)c2ccccc2)C1", "activity change, positive = activation": "-1.9% (inactive)"}
    ]},
    {"target": "T1, Hexokinase-4 (Homo sapiens) + Glucokinase regulatory protein (Homo sapiens)", "assay": "qHTS assay for inhibitors of recombinant human GCK-GKRP interaction: ADP-Glo assay (AID 743206);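 note: plate controls were DMSO plus enzyme for no effect and no enzyme for full effect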", "conditions": "ADP-Glo luminescence, 60 min; series mostly up to 76.9 µM; activity, positive = activation: at the top concentration", "method_in_brief": "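GST-GCK and FLAG-GKRP (15 nM each in the dispensed mix, with 2 uM S6P) react with 0.4 mM ATP and 5 mM glucose (final) in Hepes pH 7.6 for 60 min at room temperature. ADP is measured by ADP-Glo luminescence.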", "values": [
      {"smiles": "O=C1OC(=O)C2C3CCC(O3)C12", "note": "(stereo unspecified)", "activity, positive = activation": "2.93% (inactive)"},
      {"smiles": "Oc1cc2c(cc1O)C(c1ccccc1)CNCC2", "note": "(stereo unspecified)", "activity, positive = activation": "3.6% (inactive)"},
      {"smiles": "COc1cc(/C=C(\\C#N)C(=O)c2ccc(O)c(O)c2)cc(I)c1O", "activity, positive = activation": "26.5% (inactive)"},
      {"smiles": "COc1cc(N)c(Cl)cc1C(=O)OCCN1CCCCC1", "activity, positive = activation": "0.583% (inactive)"},
      {"smiles": "O=C(O)/C(=C/c1c(C(=O)O)[nH]c2cc(Cl)cc(Cl)c12)c1ccccc1", "activity, positive = activation": "8.71% (inactive)"},
      {"smiles": "NC1C=CC=C(C(=O)O)C1", "note": "(stereo unspecified)", "activity, positive = activation": "0.598% (inactive)"},
      {"smiles": "CSC(=N)N", "activity, positive = activation": "4.08% (inactive)"},
      {"smiles": "CCCCCCCCCC[Si](C)(C)CCC(=O)NC(Cc1ccc(C)cc1)c1ccccc1", "note": "(stereo unspecified)", "activity, positive = activation": "2.3% (inactive)"},
      {"smiles": "C[N+](C)(C)CC=O", "activity, positive = activation": "4.6% (inactive)"},
      {"smiles": "N=C(N)SCCc1cnc[nH]1", "activity, positive = activation": "3.17% (inactive)"},
      {"smiles": "CC(C)[C@@H]1CC[C@@H](C)C[C@@H]1P(=O)(c1ccccc1)c1ccccc1", "activity, positive = activation": "-0.701% (inactive)"},
      {"smiles": "Nc1ccc2c3c(cccc13)C(=O)NC2=O", "activity, positive = activation": "-0.442% (inactive)"},
      {"smiles": "COc1cc2c(CCNC(C)=O)c[nH]c2cc1O", "activity, positive = activation": "1.15% (inactive)"},
      {"smiles": "Cn1cc(C(F)(F)F)nc1-c1ccc(OCC(O)CNCCOc2ccc(O)c(C(N)=O)c2)cc1", "note": "(stereo unspecified)", "activity, positive = activation": "3.34% (inactive)"},
      {"smiles": "COc1ccc(-c2cc3ncc(C)n3c(Nc3ncccc3C(N)=O)n2)cc1OC", "activity, positive = activation": "0.134% (inactive)"},
      {"smiles": "NCCCCN", "activity, positive = activation": "3.17% (inactive)"},
      {"smiles": "N=S(=O)(O)Cc1noc2ccccc12", "activity, positive = activation": "-0.881% (inactive)"},
      {"smiles": "NCC(O)(CS(=O)(=O)O)c1ccc(Cl)cc1", "note": "(stereo unspecified)", "activity, positive = activation": "-1.94% (inactive)"},
      {"smiles": "NC(=O)CC[C@H](N)C(=O)O", "activity, positive = activation": "-1.81% (inactive)"},
      {"smiles": "CN[C@H](CC(=O)O)C(=O)O", "activity, positive = activation": "2.56% (inactive)"},
      {"smiles": "COc1ccc2c(c1)c(CC(=O)O)c(C)n2Cc1ccc(Cl)cc1", "activity, positive = activation": "-1.11% (inactive)"},
      {"smiles": "CSC(N)=NCCC[C@H](N)C(=O)O", "activity, positive = activation": "0.195% (inactive)"},
      {"smiles": "NCCS(=O)O", "activity, positive = activation": "5.79% (inactive)"},
      {"smiles": "Nc1nc2c(nc(Br)n2C2OC3COP(=O)(O)O[C@@H]3C2O)c(=O)[nH]1", "note": "(stereo partly specified)", "activity, positive = activation": "-0.842% (inactive)"},
      {"smiles": "NCCC1CCCC(CCN)N1", "note": "(stereo unspecified)", "activity, positive = activation": "3.16% (inactive)"},
      {"smiles": "NCCCCN=C(N)N", "activity, positive = activation": "-0.575% (inactive)"},
      {"smiles": "O=C(c1ccc2c(c1)OCCO2)N1CCCCC1", "activity, positive = activation": "-0.0533% (inactive)"},
      {"smiles": "CN1CCN(c2nc3cc(C(F)(F)F)ccc3n3cccc23)CC1", "activity, positive = activation": "-2.1% (inactive)"},
      {"smiles": "Oc1cc(O)c2c(c1)O[C@H](c1ccc(O)c(O)c1)[C@@H](O)C2", "activity, positive = activation": "-0.591% (inactive)"},
      {"smiles": "CC(=O)[C@H]1CCC2C3CC=C4C[C@@H](OS(=O)(=O)O)CC[C@]4(C)C3CC[C@@]21C", "note": "(stereo partly specified)", "activity, positive = activation": "-0.922% (inactive)"},
      {"smiles": "CN(C)C(=O)/N=N/C(=O)N(C)C", "activity, positive = activation": "-0.0879% (inactive)"},
      {"smiles": "CNC(=O)c1cc2c(cn1)[nH]c1ccccc12", "activity, positive = activation": "0.628% (inactive)"},
      {"smiles": "N=C(N)c1ccc(OCCCCCOc2ccc(C(=N)N)cc2)cc1", "note": "(tested in a mixture with another compound)", "activity, positive = activation": "3.02% (inactive)"},
      {"smiles": "CCCn1c(=O)c2c(ncn2C)n(CCC)c1=O", "activity, positive = activation": "1.01% (inactive)"},
      {"smiles": "C=C1C[C@@]23CC[C@H]4[C@@](C)(CCC[C@@]4(C)C(=O)O)[C@@H]2CC[C@]1(O)C3", "activity, positive = activation": "2.83% (inactive)"},
      {"smiles": "OC[C@H]1O[C@H](n2cnc3c(N[C@H]4CCC[C@@H]4O)ncnc32)[C@H](O)[C@@H]1O", "activity, positive = activation": "5.14% (inactive)"},
      {"smiles": "Cc1nc(N=Nc2ccc(C(=O)O)cc2)c(COP(=O)(O)O)c(C=O)c1O", "activity, positive = activation": "-2.85% (inactive)"},
      {"smiles": "O=C(O)C1=CCCN(CCON=C(c2ccccc2)c2ccccc2)C1", "activity, positive = activation": "-3.13% (inactive)"}
    ]}
  ]
}
